Reference: PubChem BioAssay (NCI)
“And” between values parts separate entries of the source, which are not always exact repeats. Equal values may be shown once. About 79,000 compounds went through this panel and 15% of them were active in at least one assay; those are over-represented in the sample as a whole. More than one record can exist for a structure, and the calls need not agree. The source made the active and inactive calls. No stated cut-off is given here; in the data, active means growth inhibition above about 70%; inactive means the rest.

How the values were obtained:
[1] = NCI Yeast Anticancer Drug Screen. Data for the rad52 strain (AID 147);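 further: 0% = growth of vehicle-treated control cultures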; conditions: S. cerevisiae rad52 mutant growth inhibition, stronger effect = higher value
Summary of the method: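 Compounds are applied to a genetically defined yeast strain lacking normal DNA damage repair, and inhibition of growth is expressed relative to cultures given vehicle only.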

[2] = NCI Yeast Anticancer Drug Screen. Data for the rad50EPP+ strain (AID 151);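 further: 0% = growth of vehicle-treated control cultures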; conditions: S. cerevisiae rad50 mutant strain, stronger effect = higher value
Summary of the method: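 Compounds were applied to the rad50EPP+ yeast strain, which bears a defined DNA repair alteration, and growth inhibition was determined relative to vehicle-treated cultures.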

[3] = NCI Yeast Anticancer Drug Screen. Data for the mgt1 strain (AID 153); conditions: S. cerevisiae mgt1 mutant growth inhibition, stronger effect = higher value
Summary of the method: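 Strain: mgt1 yeast, one of a set carrying defined DNA damage repair or cell cycle control alterations. Compound-treated growth compared with vehicle.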

[4] = NCI Yeast Anticancer Drug Screen. Data for the rad50 strain (AID 155);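 further: 0% = growth of vehicle-only cultures of the same strain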; conditions: S. cerevisiae rad50 strain growth inhibition, stronger effect = higher value
Summary of the method: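 Vehicle-treated cultures provide the reference for the growth inhibition reported for compound-exposed, repair-deficient yeast.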

[5] = NCI Yeast Anticancer Drug Screen. Data for the mec2-1 strain (AID 157); conditions: S. cerevisiae mec2-1 strain, stronger effect = higher value
Summary of the method: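 Strain: mec2-1 (DNA repair/cell cycle alteration). Compound exposure, then growth measured; inhibition expressed relative to vehicle.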

[6] = NCI Yeast Anticancer Drug Screen. Data for the rad14 strain (AID 159);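 further: 0% = growth of vehicle-treated control cultures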; conditions: S. cerevisiae rad14 strain growth inhibition, stronger effect = higher value
Summary of the method: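 Inhibition of growth is reported for a repair-deficient yeast mutant following compound treatment, calculated relative to cultures that received vehicle.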

[7] = NCI Yeast Anticancer Drug Screen. Data for the sgs1 mgt1 strain (AID 161);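 further: 0% = growth of cultures given vehicle only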; conditions: S. cerevisiae sgs1 mgt1 strain, stronger effect = higher value
Summary of the method: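 Read-out: growth inhibition vs vehicle controls. Cells: mutant yeast strain deficient in DNA damage repair.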

[8] = NCI Yeast Anticancer Drug Screen. Data for the CLN2oe strain (AID 163);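 further: 0% = growth of vehicle-only control cultures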; conditions: S. cerevisiae CLN2oe strain, stronger effect = higher value
Summary of the method: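 Growth of a genetically modified yeast strain is measured after compound exposure and compared with cultures given vehicle alone.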

[9] = NCI Yeast Anticancer Drug Screen. Data for the cln2 rad14 strain (AID 165);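 further: 0% = growth equal to vehicle treated cultures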; conditions: S. cerevisiae cln2 rad14 strain, stronger effect = higher value
Summary of the method: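 Compounds are applied to the cln2 rad14 yeast strain, and growth is then compared with that of vehicle-treated cultures to give inhibition.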

[10] = NCI Yeast Anticancer Drug Screen. Data for the bub3 strain (AID 167); conditions: S. cerevisiae bub3 mutant strain, stronger effect = higher value
Summary of the method: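 Mutant yeast screening strain plus compound; vehicle-treated cultures serve as the 0% inhibition reference.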

[11] = NCI Yeast Anticancer Drug Screen. Data for the wt2 strain (AID 169); conditions: S. cerevisiae wt2 strain growth inhibition, stronger effect = higher value
Summary of the method: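 This strain belongs to a panel of yeast strains with defined genetic alterations in DNA damage repair or cell cycle control. Compounds are applied, and growth inhibition is measured against vehicle-treated cultures.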

[12] = NCI Yeast Anticancer Drug Screen. Data for the mlh1 strain (AID 171);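 further: 0% = growth of vehicle-treated control cultures of the same strain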; conditions: S. cerevisiae mlh1 strain growth inhibition, stronger effect = higher value
Summary of the method: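 Growth of the mutant yeast strain after compound exposure, expressed as inhibition relative to vehicle-only controls.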

[13] = NCI Yeast Anticancer Drug Screen. Data for the sgs1 strain (AID 173);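 further: 0% = growth of vehicle-only control cultures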; conditions: S. cerevisiae sgs1 mutant, stronger effect = higher value
Summary of the method: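 Growth of a yeast strain bearing a defined genetic alteration is measured after compound treatment. Inhibition is expressed relative to vehicle-only controls.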

[14] = NCI Yeast Anticancer Drug Screen. Data for the mlh1 rad18 strain (AID 175); conditions: S. cerevisiae mlh1 rad18 strain growth inhibition, stronger effect = higher value
Summary of the method: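 Read-out is yeast growth inhibition, calculated against vehicle-only controls. The compound was applied to a strain engineered with DNA damage repair alterations.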

[15] = NCI Yeast Anticancer Drug Screen. Data for the rad18 strain (AID 177); conditions: S. cerevisiae rad18 mutant growth inhibition, stronger effect = higher value
Summary of the method: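 Growth of the mutant yeast strain after compound exposure, normalised to vehicle-only cultures.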

[16] = NCI Yeast Anticancer Drug Screen. Data for the wt1 strain (AID 149);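 further: 0% = growth of vehicle-treated wt1 cultures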; conditions: S. cerevisiae wt1 strain (SPY 50644) growth inhibition, stronger effect = higher value
Summary of the method: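 Each compound is tested on wt1 yeast and the loss of growth versus vehicle gives the inhibition value.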

[17] = at 5.0 µM (retest, dose inferred, filed as 0.5)
[18] = at 50.0 µM (retest, dose inferred, filed as 5.0)

Measured: growth inhibition

O=C1NC(SSC2=NNC3(C(=O)N2)c2ccccc2-c2ccccc23)=NNC12c1ccccc1-c1ccccc12
inactive: [1]; at 1.2 µM 2% | [1]; at 3.7 µM -1% | [1]; at 11.0 µM 1% | [1]; at 33.0 µM 8% | [1]; at 100.0 µM 33% | [2]; at 1.2 µM 8% | [2]; at 3.7 µM 9% | [2]; at 11.0 µM 20% | [2]; at 33.0 µM 43% | [2]; at 100.0 µM 63% | [3]; at 1.2 µM 1% | [3]; at 3.7 µM 0% | [3]; at 11.0 µM 0% | [3]; at 33.0 µM -10% | [3]; at 100.0 µM 7% | [4]; at 1.2 µM -1% | [4]; at 3.7 µM 7% | [4]; [17] -4% | [4]; at 11.0 µM -13% | [4]; at 33.0 µM 18% | [4]; [18] 53% | [4]; at 100.0 µM 37% | [5]; at 1.2 µM 1% | [5]; at 3.7 µM 2% | [5]; [17] -11% | [5]; at 11.0 µM 3% | [5]; at 33.0 µM 7% | [5]; [18] 10% | [5]; at 100.0 µM 13% | [6]; at 1.2 µM -1% | [6]; at 3.7 µM -4% | [6]; at 11.0 µM -1% | [6]; at 33.0 µM 2% | [6]; at 100.0 µM 8% | [7]; [17] -7% | [7]; [18] -23% | [8]; at 1.2 µM 4% | [8]; at 3.7 µM 1% | [8]; at 11.0 µM 1% | [8]; at 33.0 µM 5% | [8]; at 100.0 µM 2% | [9]; [17] 0% | [9]; [18] -14% | [9]; at 50.0 µM 51.8% | [10]; at 1.2 µM 4% | [10]; at 3.7 µM 6% | [10]; [17] 10% | [10]; at 11.0 µM 7% | [10]; at 33.0 µM 12% | [10]; [18] 25% | [10]; at 100.0 µM 12% | [11]; at 1.2 µM -1% | [11]; at 3.7 µM -3% | [11]; at 11.0 µM -3% | [11]; at 33.0 µM 0% | [11]; at 100.0 µM 5% | [12]; at 1.2 µM 3% | [12]; at 3.7 µM 1% | [12]; at 11.0 µM 2% | [12]; at 33.0 µM 8% | [12]; at 100.0 µM 17% | [13]; at 1.2 µM -4% | [13]; at 3.7 µM -1% | [13]; at 11.0 µM -6% | [13]; at 33.0 µM 1% | [13]; at 100.0 µM 11% | [14]; [17] -11% | [14]; [18] -7% | [15]; at 1.2 µM 0% | [15]; at 3.7 µM 3% | [15]; at 11.0 µM 5% | [15]; at 33.0 µM 5% | [15]; at 100.0 µM 9%
active: [4]; at 50.0 µM 96.2% | [5]; at 50.0 µM 80% | [7]; at 50.0 µM 80.5% | [10]; at 50.0 µM 86.5% | [14]; at 50.0 µM 96.2%

COc1ccc(C(=O)C(CN(C)C)CN(C)C)cc1
0.15% (inactive) and 75.1% (active): [10]; at 50.0 µM
inactive: [1]; at 1.2 µM -14% | [1]; at 3.7 µM 30% | [1]; at 11.0 µM 30% | [1]; at 33.0 µM 29% | [1]; at 100.0 µM 48% | [16]; at 1.2 µM -5% | [16]; at 3.7 µM -1% | [16]; at 11.0 µM -4% | [16]; at 33.0 µM 3% | [16]; at 100.0 µM 40% | [3]; at 1.2 µM -26% | [3]; at 3.7 µM -12% | [3]; at 11.0 µM -8% | [3]; at 33.0 µM 11% | [4]; at 1.2 µM 7% | [4]; at 3.7 µM -1% | [4]; [17] 26% and 8% | [4]; at 11.0 µM -2% | [4]; at 33.0 µM 11% | [4]; [18] 52% and 35% | [4]; at 50.0 µM 35.8% and 45.3% | [4]; at 100.0 µM 51% | [5]; at 1.2 µM -20% | [5]; at 3.7 µM -9% | [5]; [17] 14% and 1% | [5]; at 11.0 µM -4% | [5]; at 33.0 µM 9% | [5]; [18] 63% and 41% | [5]; at 100.0 µM 68% | [6]; at 1.2 µM -13% | [6]; at 3.7 µM -8% | [6]; at 11.0 µM -2% | [6]; at 33.0 µM 19% | [6]; at 100.0 µM 24% | [8]; at 1.2 µM 15% | [8]; at 3.7 µM 12% | [8]; at 11.0 µM 6% | [8]; at 33.0 µM 33% | [8]; at 100.0 µM 46% | [9]; [17] 11% and 20% | [9]; [18] 31% and 36% | [9]; at 50.0 µM 21.6% and 30.7% | [10]; at 1.2 µM -18% | [10]; at 3.7 µM -5% | [10]; [17] 21% and 19% | [10]; at 11.0 µM -2% | [10]; at 33.0 µM 11% | [10]; [18] 51% and 33% | [11]; at 1.2 µM 12% | [11]; at 3.7 µM 1% | [11]; at 11.0 µM 4% | [11]; at 33.0 µM 36% | [12]; at 1.2 µM -32% | [12]; at 3.7 µM -15% | [12]; at 11.0 µM -13%
active: [3]; at 100.0 µM 77% | [5]; at 50.0 µM 74.2% and 75.8% | [10]; at 100.0 µM 74% | [11]; at 100.0 µM 79%
